Measurements: PubChem BioAssay (NCATS)
“And” between values parts separate entries of the source, which are not always exact repeats. Identical values can stand only once. Inconclusive results are not listed. The source made the active and inactive calls. Unless noted, calls come from the whole dose curve; as a rule, active = well fitted curve in the direction sought with a large enough effect; inconclusive = small, poorly fitted or top-dose-only effect, or another doubt; inactive = no such curve, though single readings can be large; an effect the other way counts as inactive or inconclusive.

Assays:
[1] = molecular target: Tumor necrosis factor (Homo sapiens) (UniProt P01375); test: qHTS assay to identify small molecules that stimulate Tumor Necrosis Factor-alpha (TNF-alpha) secretion (AID 651757; active = well fitted curve in the direction sought with a large enough effect in the signal ratio; the % refers to the signal ratio; note: 0% is about no effect)
Chain of Tumor necrosis factor (Homo sapiens) (P01375 whole entry, looked up): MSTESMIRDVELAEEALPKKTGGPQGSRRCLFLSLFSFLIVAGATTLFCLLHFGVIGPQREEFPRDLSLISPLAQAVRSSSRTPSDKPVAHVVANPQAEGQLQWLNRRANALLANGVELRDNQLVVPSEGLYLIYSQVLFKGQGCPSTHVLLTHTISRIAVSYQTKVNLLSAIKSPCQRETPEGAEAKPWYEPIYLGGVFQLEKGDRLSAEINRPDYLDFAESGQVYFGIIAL
How it was run: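 Secreted TNF-alpha from compound-treated THP-1 cells (17 hrs, 37 C) was quantified with a homogeneous time-resolved fluorescence antibody assay.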

[2] = qHTS assay for environmental chemicals that activate the Aryl hydrocarbon Receptor (AhR) signaling pathway (AID 651777); details: 1A2-DRE human hepatoma cells, luciferase, 24 h; stronger effect = higher value; note: % of control where 0% means no effect; nearly all actives have a fitted effect of over 15% in size
How it was run: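 AhR activation is scored as a rise in luciferase from a stable DRE–CYP1A2 promoter construct in human hepatoma cells. Treatment lasts 24 hr at 37 C; detection uses One-Glo after 30 min at room temperature.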

[3] = molecular target: Peroxisome proliferator-activated receptor alpha (Homo sapiens) (UniProt Q07869); test: qHTS assay for small molecule agonists of the peroxisome proliferator-activated receptor alpha (PPARalpha) signaling pathway (AID 651778); details: PathHunter PPARalpha complementation, chemiluminescence, 6 h; stronger effect = higher value; note: % of control where 0% means no effect
Chain of Peroxisome proliferator-activated receptor alpha (Homo sapiens) (Q07869 whole entry, looked up): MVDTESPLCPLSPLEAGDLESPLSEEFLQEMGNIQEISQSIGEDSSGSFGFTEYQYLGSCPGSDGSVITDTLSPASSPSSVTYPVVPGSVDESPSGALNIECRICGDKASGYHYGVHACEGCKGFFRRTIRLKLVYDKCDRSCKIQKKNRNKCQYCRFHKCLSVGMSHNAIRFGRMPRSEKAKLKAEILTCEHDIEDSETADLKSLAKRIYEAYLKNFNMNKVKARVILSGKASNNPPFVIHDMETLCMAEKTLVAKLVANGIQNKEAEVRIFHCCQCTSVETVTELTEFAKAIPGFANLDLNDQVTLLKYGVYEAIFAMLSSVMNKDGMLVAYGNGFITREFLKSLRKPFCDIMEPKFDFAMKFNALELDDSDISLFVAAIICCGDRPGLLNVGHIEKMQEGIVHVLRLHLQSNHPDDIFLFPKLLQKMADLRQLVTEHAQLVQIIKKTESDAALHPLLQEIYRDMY
How it was run: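 Chemiluminescence from complemented enzyme reported PPARalpha activation in cells after 6 hr of compound treatment at 37 C. The detection reagent was incubated for 60 min at room temperature, and compounds were scored as agonists.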

[4] = qHTS for compounds that reverse cellular toxicity of Amyloid beta (A-beta) peptide in yeast: LOPAC Validation Assay (AID 720559);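 note: plate controls were DMSO for no effect and equimolar ferric chloride plus clioquinol rescue for full effect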
How it was run: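 Rescue of A-beta toxicity was scored as yeast growth by 600 nm absorbance after 48 hr at 30 C with compound. Normalization used DMSO (negative) and equimolar ferric chloride plus clioquinol (positive).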

[5] = qHTS for Activators of Parkin Expression: LOPAC Validation Assay (NLuc Reporter) (AID 720572;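 note: 0% = DMSO and 100% = positive control compound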)
How it was run: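 Parkin promoter-driven FLuc/NLuc neuronal reporter cells; 24 h plating, 7-pt dose response, 24 h at 37 C/5% CO2; FLuc then NanoLuc reagent, 10 min each, luminescence; DMSO/positive control normalized.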

[6] = qHTS for Activators of Parkin Expression: LOPAC Validation Assay (FLuc Reporter) (AID 720573;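 note: 0% = DMSO and 100% = positive control compounds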)
How it was run: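 FLuc signal from Parkin-promoter coincidence reporter neuronal cells, normalized to DMSO and positive control (100%). Cells (1,500/well) pre-incubated 24 h, then exposed to LOPAC compounds in 7-point dose response for 24 h at 37 C, 5% CO2.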

[7] = qHTS assay for small molecule agonists of the antioxidant response element (ARE) signaling pathway measured by Nrf2-dependant transcriptional activity (AID 720636; active = well fitted curve in the direction sought with a large enough effect in the repeat runs; an effect the other way counts as inactive or inconclusive;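 note: HepG2 cells with an ARE-driven luciferase reporter; % of control where 0% means no effect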)
How it was run: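 First, ARE-luc HepG2 cells attached for 6 hr at 37 C in 1% dialyzed FBS medium. Next, compound or DMSO was added and incubated 16 hr. Finally, ONE-Glo reagent was added and luminescence measured after 30 min.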

[8] = qHTS assay for small molecule agonists of the antioxidant response element (ARE) signaling pathway measured by Nrf2-dependant transcriptional activity - cell viability counter screen (AID 720653; active = well fitted curve in the direction sought with a large enough effect in the repeat runs; an effect the other way counts as inactive or inconclusive; note: % is set by controls: 0 for no effect and ±100 for the full control effect); details: ARE-bla HepG2 viability, CellTiter-Glo ATP luminescence, 16 h; max response: stronger effect = lower value
How it was run: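 Cytotoxicity counter screen: intracellular ATP quantified by CellTiter-Glo luminescence in the same ARE-bla HepG2 plates, after 16 h compound exposure and a 2 h beta-lactamase substrate step.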

[9] = molecular target: Hexokinase-4 (Homo sapiens) + Glucokinase regulatory protein (Homo sapiens) (UniProt P35557+Q14397); test: qHTS assay for inhibitors of recombinant human GCK-GKRP interaction: Diaphorase-coupled assay (AID 743205)
Chain of Hexokinase-4 (Homo sapiens) + Glucokinase regulatory protein (Homo sapiens) (P35557 whole entry, looked up): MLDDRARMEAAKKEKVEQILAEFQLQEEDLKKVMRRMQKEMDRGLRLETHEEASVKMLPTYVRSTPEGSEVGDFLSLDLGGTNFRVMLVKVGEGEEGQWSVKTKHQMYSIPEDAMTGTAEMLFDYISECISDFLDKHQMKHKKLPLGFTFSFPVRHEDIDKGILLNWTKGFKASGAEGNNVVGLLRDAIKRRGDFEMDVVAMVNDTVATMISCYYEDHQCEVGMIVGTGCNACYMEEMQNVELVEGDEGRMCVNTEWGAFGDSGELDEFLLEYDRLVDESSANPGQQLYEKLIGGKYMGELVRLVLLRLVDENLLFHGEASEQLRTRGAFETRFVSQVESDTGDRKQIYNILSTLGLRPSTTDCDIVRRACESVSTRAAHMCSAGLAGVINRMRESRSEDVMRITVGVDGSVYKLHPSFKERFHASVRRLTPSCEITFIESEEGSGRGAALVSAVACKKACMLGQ
Chain of Hexokinase-4 (Homo sapiens) + Glucokinase regulatory protein (Homo sapiens) (Q14397 whole entry, looked up): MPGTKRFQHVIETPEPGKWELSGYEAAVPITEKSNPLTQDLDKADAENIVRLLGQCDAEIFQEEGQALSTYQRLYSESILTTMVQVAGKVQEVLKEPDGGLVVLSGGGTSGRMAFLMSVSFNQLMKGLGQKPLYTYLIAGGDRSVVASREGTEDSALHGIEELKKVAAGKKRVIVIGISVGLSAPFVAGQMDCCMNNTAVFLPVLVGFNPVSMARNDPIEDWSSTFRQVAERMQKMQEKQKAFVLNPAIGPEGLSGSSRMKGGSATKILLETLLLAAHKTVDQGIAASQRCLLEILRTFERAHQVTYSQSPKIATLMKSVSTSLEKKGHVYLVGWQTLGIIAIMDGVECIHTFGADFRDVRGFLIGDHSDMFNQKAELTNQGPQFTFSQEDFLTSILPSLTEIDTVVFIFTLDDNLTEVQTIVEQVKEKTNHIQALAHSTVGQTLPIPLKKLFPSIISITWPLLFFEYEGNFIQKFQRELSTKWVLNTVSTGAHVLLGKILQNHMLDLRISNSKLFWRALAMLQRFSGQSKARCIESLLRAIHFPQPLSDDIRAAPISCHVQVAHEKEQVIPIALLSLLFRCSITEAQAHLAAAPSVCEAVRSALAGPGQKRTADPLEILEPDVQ
How it was run: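 A kinetic fluorescence read (Ex 525/Em 590 nm, every minute for 30 minutes) tracked resorufin from a G6PDH-diaphorase coupled GCK reaction. It contained 10 nM GST-GCK, 10 nM FLAG-GKRP, 5 mM glucose, 0.4 mM ATP in Hepes pH 7.6. Normalized to with/without-enzyme DMSO controls.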

[10] = molecular target: Arylsulfatase A (Homo sapiens) (UniProt P15289); test: qHTS screen for enhancers of Arylsulfatase A (ASA1): LOPAC Validation Assay (AID 720538); note: 0% is about no effect
Chain of Arylsulfatase A (Homo sapiens) (P15289 whole entry, looked up): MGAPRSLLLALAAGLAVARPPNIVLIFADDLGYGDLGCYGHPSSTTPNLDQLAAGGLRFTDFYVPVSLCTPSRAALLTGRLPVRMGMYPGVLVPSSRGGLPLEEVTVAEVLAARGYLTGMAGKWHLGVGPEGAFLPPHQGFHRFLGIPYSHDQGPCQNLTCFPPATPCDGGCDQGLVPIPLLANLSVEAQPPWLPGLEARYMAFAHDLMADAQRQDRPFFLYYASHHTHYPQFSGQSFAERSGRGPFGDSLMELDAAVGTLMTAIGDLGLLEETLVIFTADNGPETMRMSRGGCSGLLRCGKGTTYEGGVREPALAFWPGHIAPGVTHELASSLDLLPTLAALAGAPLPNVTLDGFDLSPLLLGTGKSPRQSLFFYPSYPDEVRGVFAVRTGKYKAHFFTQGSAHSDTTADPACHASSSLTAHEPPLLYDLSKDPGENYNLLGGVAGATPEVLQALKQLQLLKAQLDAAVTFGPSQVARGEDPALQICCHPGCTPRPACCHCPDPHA
How it was run: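 Enhancer assay in patient-derived MLD fibroblasts carrying ASA-I179S: 48 h compound exposure at 37 C, then 14 h room-temperature pNCS turnover (0.5 mM final) in lysis buffer. Read by fluorescence at 525/598 nm after NaOH stop.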

[11] = molecular target: Nuclear receptor ROR-gamma (Homo sapiens) (UniProt P51449); test: qHTS assay for small molecule antagonists of the retinoid-related orphan receptor gamma (ROR-gamma) signaling pathway (AID 651802);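 note: CHO cells with doxycycline-induced ROR-gamma expression; series mostly up to about 92 µM; % is set by controls: 0 for no effect and ±100 for the full control effect; nearly all actives have a fitted effect of over 60% in size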
Chain of Nuclear receptor ROR-gamma (Homo sapiens) (P51449 whole entry, looked up): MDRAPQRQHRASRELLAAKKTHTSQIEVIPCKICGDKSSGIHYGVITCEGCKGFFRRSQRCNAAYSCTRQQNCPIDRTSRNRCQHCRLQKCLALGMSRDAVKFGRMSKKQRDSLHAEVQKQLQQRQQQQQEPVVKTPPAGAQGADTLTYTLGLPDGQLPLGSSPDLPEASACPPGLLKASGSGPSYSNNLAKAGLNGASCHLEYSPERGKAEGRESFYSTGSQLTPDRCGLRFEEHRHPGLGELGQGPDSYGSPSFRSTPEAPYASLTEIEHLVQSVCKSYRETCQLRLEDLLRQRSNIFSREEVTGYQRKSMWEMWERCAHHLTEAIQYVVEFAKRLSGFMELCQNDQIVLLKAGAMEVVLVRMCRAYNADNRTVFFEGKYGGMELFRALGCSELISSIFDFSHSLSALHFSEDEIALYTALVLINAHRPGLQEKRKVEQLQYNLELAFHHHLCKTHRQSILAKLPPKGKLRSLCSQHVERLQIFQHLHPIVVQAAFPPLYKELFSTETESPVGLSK
How it was run: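 Antagonism is scored as a fall in luminescence from a RORE-luciferase reporter in CHO cells expressing ROR under a TET-inducible promoter, measured 16hr after doxycycline induction in the presence of compound.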

[12] = qHTS assay for small molecule antagonists of the retinoid-related orphan receptor gamma (ROR-gamma) signaling pathway - cell viability counter screen (AID 720652; active = well fitted curve in the direction sought with a large enough effect in the repeat runs; an effect the other way counts as inactive or inconclusive;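 note: CHO reporter cells with doxycycline-induced ROR-gamma expression; series mostly up to about 92 µM; compound exposure lasted 16 hr before ATP read; % is set by controls: 0 for no effect and ±100 for the full control effect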)
How it was run: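 Cytotoxicity is quantified via intracellular ATP (CellTiter-Glo luminescence) in doxycycline-induced CHO ROR response element-luciferase reporter cells treated with compound for 16 hr at 37 C, 5% CO2.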

[13] = molecular target: Tyrosine-protein kinase Yes (Homo sapiens) (UniProt P07947); test: qHTS for small molecule inhibitors of Yes1 kinase: Primary Screen (AID 686947);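 note: plate controls were DMSO with enzyme for no effect and no-enzyme DMSO wells for full effect; nearly all actives have a fitted effect of over 60% in size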
Chain of Tyrosine-protein kinase Yes (Homo sapiens) (P07947 whole entry, looked up): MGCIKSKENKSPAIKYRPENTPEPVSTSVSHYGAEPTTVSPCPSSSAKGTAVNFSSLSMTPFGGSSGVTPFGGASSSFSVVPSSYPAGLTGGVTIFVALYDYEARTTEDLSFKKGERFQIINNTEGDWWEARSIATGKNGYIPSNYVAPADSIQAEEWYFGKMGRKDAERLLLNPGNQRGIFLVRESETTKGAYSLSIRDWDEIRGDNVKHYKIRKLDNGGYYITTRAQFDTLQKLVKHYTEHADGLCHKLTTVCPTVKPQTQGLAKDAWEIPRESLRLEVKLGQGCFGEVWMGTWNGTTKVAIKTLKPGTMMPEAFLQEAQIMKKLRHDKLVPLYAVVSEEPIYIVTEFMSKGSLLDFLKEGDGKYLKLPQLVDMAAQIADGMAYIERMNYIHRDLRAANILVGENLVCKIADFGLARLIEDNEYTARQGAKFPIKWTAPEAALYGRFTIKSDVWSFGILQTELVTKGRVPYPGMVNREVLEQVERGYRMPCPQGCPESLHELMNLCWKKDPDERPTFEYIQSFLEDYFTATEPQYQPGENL
How it was run: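 ADP-Glo luminescence readout; final 4 nM Yes1, 0.1 mM ATP, 0.3 mg/mL poly(E4Y), Tris pH 7.5, MgCl2, DTT, Brij-35. 20 min compound preincubation, 60 min reaction at RT. Normalized to DMSO wells with and without enzyme.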

[14] = qHTS for small molecule inhibitors of Yes1 kinase: Counter Assay (AID 686950);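 note: no kinase present so only ADP-Glo detection of a fixed ADP amount is tested; luminescence from ADP-Glo reporting ADP in a fixed ATP and ADP mixture; series mostly up to about 77 µM; 0% = DMSO wells with ATP plus ADP and -100% = ATP-only wells without ADP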
How it was run: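 Luminescence read-out from ADP-Glo quantifies a fixed ADP amount (0.02 mM ADP with 0.08 mM ATP) after 60 min at room temperature; signal is normalized between DMSO wells with ATP/ADP and with 0.1 mM ATP alone.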

[15] = qHTS assay to identify small molecules that stimulate interleukin-8 (IL-8) secretion (AID 651758; active = well fitted activation curve with a large enough effect in the signal ratio; the % refers to the signal ratio; note: 0% is about no effect)
How it was run: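 Secreted IL-8 measured by TR-FRET sandwich (cryptate and XL665 antibodies) from THP-1 cells exposed to compound overnight (16 hrs, 37 C).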

[16] = qHTS assay for small molecule disruptors of the mitochondrial membrane potential - 5 hr assay (AID 651755; calls by dose curve; note: % is set by controls: 0 for no effect and ±100 for the full control effect; nearly all actives have a fitted effect of over 40% in size)
How it was run: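 HepG2, 2,000 cells/well, overnight attach; cpd or DMSO 5 hr, 37C/5% CO2; Mito-MPS 30 min 37C; fluor 490/535 + 540/590 nm.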

[17] = qHTS assay for small molecule disruptors of the mitochondrial membrane potential - 1 hr assay (AID 651754; calls by dose curve; note: % is set by controls: 0 for no effect and ±100 for the full control effect; nearly all actives have a fitted effect of over 35% in size)
How it was run: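 Steps: seed HepG2 cells and let attach overnight; pin-transfer compound or vehicle; incubate 1 hr at 37C; add Mito-MPS dye for 30 min; read two-channel fluorescence for monomer and aggregate forms.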

NC(=O)c1ncn([C@@H]2O[C@H](CO)[C@@H](O)[C@H]2O)n1
inactive: outcome [1] | activation [2] 0.173% | max response [3] -11% | outcome [4] | Potency [5] | outcome [6] | outcome [7] | max response [8] -11.8% | outcome [9]

CNC(=O)Oc1ccc2c(c1)[C@]1(C)CCN(C)[C@@H]1N2C
inactive: activation [2] 2.6% | max response [3] -3.11% | outcome [4] | Potency [5] | outcome [6] | outcome [7] | max response [8] -1.23%

O=C1NS(=O)(=O)c2ccccc21
inactive: max response [3] 0.552% | outcome [7] | max response [8] -2.82%

O=S(=O)(O)NC1CCCCC1
inactive: activation [2] 1.78% | max response [3] -1.02% | outcome [7] | max response [8] 2.33%

CC(CN1c2ccccc2Sc2ccccc21)N(C)C (stereo not given)
inactive: activation [2] -0.788% | max response [3] -2.77% | Potency [10] | outcome [4] | Potency [5] | outcome [6] | outcome [7] | max response [8] -20.1% | outcome [9]

CN(C)CCOC(C)(c1ccccc1)c1ccccn1 (stereo not given)
inactive: activation [2] -1.5% | max response [3] -0.887% | Potency [10] | outcome [7] | max response [8] -11.9% | outcome [9]

Cc1cc(CC(=O)O)n(C)c1C(=O)c1ccc(Cl)cc1
inactive: activation [2] 0.224% | max response [3] -2.08% | Potency [11] | outcome [7] | Potency [12] | max response [8] -9.23%

CC12CCC(CC1)C(C)(C)O2
inactive: outcome [1] | activation [2] -0.144% | max response [3] -0.195% | Potency [11] | outcome [7] | Potency [12] | max response [8] 3.37%

NC(=O)c1ncn([C@@H]2O[C@H](CO)[C@@H](O)[C@H]2O)c1N
inactive: outcome [13] | outcome [14]

NCCNCCNCCN
inactive: outcome [1] | outcome [15] | max response [3] -1.93% | Potency [11] | outcome [7] | Potency [12] | max response [8] -12.2%

CN(C)CCC=C1c2ccccc2CCc2ccccc21
inactive: outcome [1] | activation [2] -1.66% and 0.429% | max response [3] -4.24% and -3.42% | outcome [4] | Potency [5] | outcome [6] | outcome [9]

O=C1Nc2ccc(Cl)cc2[C@@](C#CC2CC2)(C(F)(F)F)O1
inactive: outcome [13] | outcome [14]

COc1ccccc1O
inactive: outcome [1] | activation [2] 0.592% and -0.634% and 2.1% | max response [3] -1.16% and 0.39% and -4.81% | Potency [11] | outcome [7] | Potency [12] | max response [8] 0.99% and -1.64% and 4.12%

CC1=C(/C=C/C(C)=C/C=C/C(C)=C/C(=O)O)C(C)(C)CCC1
inactive: activation [2] 4.57% and 7.11% | max response [3] -0.0468% and 3.03% | Potency [10] | outcome [4] | Potency [5] | max response [8] -2.09% and 3.64% | outcome [9]

NC(=O)N/N=C/c1ccc([N+](=O)[O-])o1
inactive: Potency [16] | outcome [15] | activation [2] 5.25% and 3.59% | max response [3] 0.128% and 1.29% | Potency [12] | max response [8] -20.9%

CC(O)COc1ccccc1 (stereo not given)
inactive: activation [2] 1.38% | max response [3] -0.783% | outcome [7] | max response [8] -6.41%

Cc1cccc(Nc2cc(Cl)nc(SCC(=O)O)n2)c1C
inactive: activation [2] -1.86% | max response [3] -1.35% | outcome [7] | max response [8] -4.18%

[Cl][In]([Cl])[Cl]
inactive: Potency [17] | Potency [16] | outcome [1] | activation [2] 0.307% | max response [3] -1.33% | Potency [11] | Potency [12] | max response [8] 5.32%
